Source: PubChem BioAssay (Tox21)
Results filed as inconclusive are left out. Calls of active or inactive are those of the source. Unless noted, the call rests on the fitted dose curve; in most records, active means well fitted curve in the direction sought with a large enough effect in the repeat runs; inconclusive means weak or mixed curves; inactive means no such curve, though single readings can be large; an effect the other way counts as inactive or inconclusive.

Columns and labels:
[1] = qHTS assay to identify small molecule agonists of the vitamin D receptor (VDR) signaling pathway - cell viability counter screen (AID 743224); further: series mostly up to about 63 µM; nearly all actives have a fitted effect of over 50% in size
Procedure, shortened: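 Compounds were pin-transferred onto VDR-bla cells plated 4 h earlier; following 16 h incubation at 37C, cell viability was quantified by CellTiter-Glo luminescence after 30 min at room temperature.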

[2] = qHTS assay to identify small molecule antagonists of the vitamin D receptor (VDR) signaling pathway - cell viability counter screen (AID 743225); further: nearly all actives have a fitted effect of over 50% in size
Procedure, shortened: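 Luminescent cell viability (CellTiter-Glo) in VDR-bla HEK 293T cells after 16 h compound exposure at 37C in the presence of 3 nM final 1-alpha,25-dihydroxy vitamin D3.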

[3] = qHTS assay to identify small molecule agonists of the NFkB signaling pathway (AID 1159509; active means well fitted curve in the direction sought with a large enough effect in the signal ratio in the repeat runs, not every such curve was filed as active; the % refers to the signal ratio; further: series mostly up to about 61 µM)
Procedure, shortened: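 Readout: FRET fluorescence, 405 nm excitation, 460/530 nm emission; beta-lactamase expression disrupts FRET. Cells: ME-180 stably carrying NF-kB-driven bla reporter. Compound exposure 5 hr, 37 C, 5% CO2.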

[4] = qHTS assay to identify small molecule agonists of the NFkB signaling pathway - cell viability counter screen (AID 1159515; calls by dose curve; further: series mostly up to about 61 µM; nearly all actives have a fitted effect of over 55% in size)
Procedure, shortened: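 Parallel cytotoxicity counter screen in ME-180 cells carrying an NFkB-response-element beta-lactamase reporter, 2,000 cells/well. Compound exposure lasted 5 hr at 37 C, 5% CO2. Cell viability was quantified by CellTiter-Glo luminescence.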

[5] = qHTS assay to identify small molecule agonists of the endoplasmic reticulum stress response signaling pathway (AID 1159516; active means well fitted activation curve with a large enough effect in the signal ratio in the repeat runs, not every such curve was filed as active; the % refers to the signal ratio)
Procedure, shortened: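 Using a HeLa line with an ESRE-driven beta-lactamase gene, agonist activity was measured by FRET substrate fluorescence (460 and 530 nm emission) after cells were treated with compounds for 5 hr at 37 C and 5% CO2.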

[6] = qHTS assay to identify small molecule agonists of the endoplasmic reticulum stress response signaling pathway - cell viability counter screen (AID 1159517; calls by dose curve;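 further: HeLa cells carrying an ER stress response element beta-lactamase reporter; series mostly up to about 61 µM; nearly all actives have a fitted effect of over 50% in size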)
Procedure, shortened: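 Cytotoxicity of test compounds toward ESRE-bla HeLa cells was assessed after 5 hr exposure. The luminescent CellTiter-Glo signal was measured 30 min after reagent addition.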

[7] = qHTS assay to identify small molecule antagonists of the retinoid-related orphan receptor gamma (ROR-gamma) signaling pathway - cell viability counter screen (AID 1159520); further: nearly all actives have a fitted effect of over 50% in size
Procedure, shortened: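 Tet-on ROR gamma CHO cells (1,000/well) were plated 4 hr, given compounds in DMSO for 2 hr at 37 C, then induced with 1 uM final doxycycline for 16 hr. Viability was read as ATP by CellTiter-Glo luminescence after 30 min.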

[8] = target: Nuclear receptor ROR-gamma (Homo sapiens) (UniProt P51449); experiment: qHTS assay to identify small molecule antagonists of the retinoid-related orphan receptor gamma (ROR-gamma) signaling pathway (AID 1159521)
Procedure, shortened: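 CHO cells expressing RORγ under a TET-on promoter, luciferase under RORE control. Dox 1 uM final, 16 h; compounds added 2 h prior. Luminescence decrease measured.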

[9] = qHTS assay to identify small molecule agonists of the AP-1 signaling pathway - cell viability counter screen (AID 1159525; calls by dose curve; further: nearly all actives have a fitted effect of over 55% in size)
Procedure, shortened: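 Each titration point was normalised to DMSO and tetra n-octyl ammonium bromide controls. The read was Cell Titer Glo luminescence after 30 min at RT, following 5 h compound exposure of ME-180 AP-1-bla cells at 37 °C.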

[10] = qHTS assay to identify small molecule agonists of the AP-1 signaling pathway (AID 1159526; calls by dose curve)
[11] = target: Retinoic acid receptor RXR-alpha (Homo sapiens) (UniProt P19793); experiment: qHTS assay to identify small molecule agonists of the RXR signaling pathway (AID 1159527; calls by dose curve; further: nearly all actives have a fitted effect of over 35% in size)
Retinoic acid receptor RXR-alpha (Homo sapiens), sequence (P19793 whole entry, looked up): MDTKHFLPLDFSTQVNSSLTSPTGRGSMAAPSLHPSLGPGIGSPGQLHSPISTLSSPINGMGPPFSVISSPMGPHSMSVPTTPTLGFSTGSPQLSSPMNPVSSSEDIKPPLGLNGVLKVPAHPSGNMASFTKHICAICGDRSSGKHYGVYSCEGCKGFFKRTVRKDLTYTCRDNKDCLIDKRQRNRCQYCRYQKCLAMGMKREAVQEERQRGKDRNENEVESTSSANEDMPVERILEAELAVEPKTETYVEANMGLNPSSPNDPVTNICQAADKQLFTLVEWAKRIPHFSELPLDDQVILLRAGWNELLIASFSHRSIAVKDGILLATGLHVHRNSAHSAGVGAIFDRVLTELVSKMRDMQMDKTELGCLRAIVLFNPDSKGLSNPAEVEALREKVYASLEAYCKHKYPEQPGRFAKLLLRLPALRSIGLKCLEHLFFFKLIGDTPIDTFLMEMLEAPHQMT
Procedure, shortened: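 Beta-lactamase reporter assay, agonist format. Engineered HEK 293T line, charcoal-stripped FBS at 2%, overnight (16 hr) exposure, fluorescence at 460 and 530 nm after 405 nm excitation.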

[12] = qHTS assay to identify small molecule agonists of the RXR signaling pathway - cell viability counter screen (AID 1159529)
Procedure, shortened: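 Same-well viability check after the LiveBLAzer FRET read: CellTiter-Glo added, luminescence measured after 30 min at room temperature. Reporter HEK 293T cells had been treated with compounds for 16 hr following a 5 hr preincubation.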

[13] = qHTS assay to identify small molecule antagonists of the retinoid acid receptor (RAR) signaling pathway - cell viability counter screen (AID 1159551); further: nearly all actives have a fitted effect of over 35% in size
Procedure, shortened: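 ATP-based viability, C3RL4 cells, 6 h at 37 C with 1 uM final retinol co-added after compound; luminescence read 30 min post CellTiter-Glo, RT.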

[14] = qHTS assay to identify small molecule agonists of the retinoic acid receptor (RAR) signaling pathway (AID 1159553)
Procedure, shortened: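 Quantitative high-throughput format: the Tox21 10K library was tested on C3RL4 RARE-luciferase cells for 6 hr at 37 C and 5% CO2, with luminescence measured after a 30 min room-temperature reagent step.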

[15] = qHTS assay to identify small molecule antagonists of the estrogen related receptor (ERR) signaling pathway from Tox21 library - cell viability counter screen (AID 1224834); further: nearly all actives have a fitted effect of over 30% in size
Procedure, shortened: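 Compounds in DMSO were pinned onto ERR cells that had been incubated for 6 h, and the plates were held at 37 C for 17.5 h. CellTiter-Fluor reagent was then added and fluorescence was measured after 30 min.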

[16] = qHTS assay to identify small molecule antagonists of the retinoic acid receptor (RAR) signaling pathway (AID 1159552; further: nearly all actives have a fitted effect of over 50% in size)
Procedure, shortened: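 Readout: luciferase luminescence, 30 min post-reagent at RT. Setup: C3RL4 RARE reporter cells, compounds plus retinol 1 uM final, 6 hr incubation at 37 C and 5% CO2.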

[17] = qHTS assay to identify small molecule antagonists of the estrogen related receptor (ERR) signaling pathway - cell viability counter screen (AID 1224818);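 further: series mostly up to about 46 µM; viability measured after 17.5 h of compound exposure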
Procedure, shortened: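 Quantitative high-throughput viability counter screen in ERR cells. Compounds (DMSO) incubated 17.5 h at 37 C; read-out was CellTiter-Fluor fluorescence.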

Measured: Potency

CCCC/C=C/C=C\C=O
inactive: [1] | [2] | [3] | [4] | [5] | [6] | [7] | [8] | [9] | [10] | [11] | [12] | [13] | [14] | [15]

COc1ccc2c(c1)C(=O)N(CCc1ccc(S(=O)(=O)NC(=O)NC3CCCCC3)cc1)C(=O)C2(C)C
inactive: [1] | [2] | [3] | [4] | [5] | [6] | [7] | [8] | [9] | [10] | [11] | [12] | [13] | [14]

CC(N)C(=O)OC(C)(C)Cc1ccc(Cl)cc1 (stereo unspecified)
inactive: [1] | [2] | [3] | [4] | [5] | [6] | [7] | [8] | [9] | [10] | [11] | [12] | [13] | [14]

N[C@@H](CCC(=O)Nc1ccc([N+](=O)[O-])cc1)C(=O)O
inactive: [1] | [2] | [3] | [4] | [5] | [6] | [7] | [8] | [9] | [10] | [11] | [12] | [13] | [16] | [14]

O=C(/N=N/C(=O)OCc1ccccc1)OCc1ccccc1
inactive: [1] | [2] | [3] | [4] | [5] | [6] | [7] | [8] | [9] | [10] | [11] | [12] | [13] | [16] | [15]

CCCCCCCCCC(C)=O
inactive: [1] | [2] | [3] | [4] | [5] | [6] | [7] | [8] | [9] | [10] | [11] | [12] | [13] | [16] | [15]

CCCN1C[C@H](CSC)C[C@@H]2c3cccc4[nH]cc(c34)C[C@H]21
inactive: [1] | [2] | [3] | [4] | [5] | [6] | [7] | [8] | [9] | [10] | [11] | [12] | [13] | [17] | [15]

CCN(C)C(=O)Oc1cccc([C@H](C)N(C)C)c1
inactive: [1] | [3] | [4] | [5] | [6] | [7] | [8] | [9] | [10] | [11] | [12] | [13] | [14]

BrCc1cccc(Oc2ccccc2)c1
inactive: [1] | [2] | [3] | [4] | [5] | [6] | [7] | [8] | [9] | [10] | [11] | [12] | [13] | [14] | [15]
